# In PubChem BioAssay AID652023 (National Center for Advancing Translational Sciences (NCATS), 2013):
# The list shows a part of the results. Results filed as inconclusive are left out. Active and inactive are the calls of the source. The call rests on the fitted dose curve; in most records, active means well fitted inhibition curve with a large enough effect; inconclusive means small, poorly fitted or top-dose-only effect; inactive means flat fitted curve, though single readings scatter.
# Molecular target: Thioredoxin reductase 1, cytoplasmic (Rattus norvegicus) (UniProt O89049)
# Sequence (O89049 whole entry, looked up): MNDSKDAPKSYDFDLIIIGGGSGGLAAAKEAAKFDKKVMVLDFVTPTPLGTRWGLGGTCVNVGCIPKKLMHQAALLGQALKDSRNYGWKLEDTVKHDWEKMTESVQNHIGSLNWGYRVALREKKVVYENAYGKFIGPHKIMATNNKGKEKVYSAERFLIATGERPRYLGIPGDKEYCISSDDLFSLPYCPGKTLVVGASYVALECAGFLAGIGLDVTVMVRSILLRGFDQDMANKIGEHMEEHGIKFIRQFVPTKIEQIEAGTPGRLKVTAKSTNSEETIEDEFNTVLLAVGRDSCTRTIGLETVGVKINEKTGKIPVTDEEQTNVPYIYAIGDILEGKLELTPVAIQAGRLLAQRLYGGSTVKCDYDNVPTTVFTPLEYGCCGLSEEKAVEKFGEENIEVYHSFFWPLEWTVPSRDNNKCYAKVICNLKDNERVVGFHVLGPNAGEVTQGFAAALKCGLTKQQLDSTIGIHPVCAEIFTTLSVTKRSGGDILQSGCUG
# Test: qHTS Assay for Inhibitors of Mammalian Selenoprotein Thioredoxin Reductase 1 (TrxR1): Hit Validation in Primary Screen
# Conditions: recombinant TrxR1, NADPH fluorescence consumption, selenite substrate
# Description: The selenoprotein thioredoxin reductase (TrxR; EC 1.8.1.9) is a FAD containing homodimeric pyridine nucleotide-disulfide oxidoreductase with many cellular roles. Together with NADPH and its prime substrate thioredoxin (Trx), the enzyme forms the core of the Trx system. The mammalian Trx system exerts a wide spectrum of functions including redox regulation, antioxidant defense, regulation of transcription factors as well as support of cell growth and replication. Many of these functions involve the reduction of Trx, which may subsequently reduce a number of different substrates including ribonucleotide reductase, peroxiredoxins or NFkB. […]
# Assay protocol: 2 uL of reagents (buffer in column 4 as negative control and 90 nM rTrxR1 in columns 1-3 and 5-48) were dispensed into Greiner black solid-bottom 1,536-well assay plates, followed by 1 uL of NADPH (400 uM final concentration) to each well. […] The plate was immediately transferred to a ViewLux high-throughput CCD imager (PerkinElmer), wherein kinetic measurements of NADPH fluorescence (Ex 340 nm, Em 450 nm) were acquired (8 minute kinetic read). Read 1 was utilized to assess the capacity of a compound to serve as an rTrxR1 substrate, i.e. a decrease in NADPH fluorescence compared to the no-compound background is an indication of a substrate behavior for that particular compound. […]
smiles,measurement,value
COc1ccc(-c2nc(CS(=O)CC(=O)N3CCC4(CC3)OCCO4)c(C)o2)cc1 (stereo unspecified),Potency,7.52 µM (active)
